From PubChem
TMEM16A act: TMEM16A chloride channel activators or potentiators, primary screen, cell-based, HTS | B-score at 10 µM | Anoctamin-1 (Mus musculus), Q8BHY3 | HEK293 TMEM16A/YFP-H148Q/I152L, iodide quench fluorescence; stronger effect = lower value | actives 0.3% (n = 340,000) | AID 623877, 2012;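 active = fluorescence-ratio B-score plate-corrected deviation score at least 3 library SD below zero, with starting fluorescence score within 5 deviations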;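 note: channel opened by trigger with iodide after compound preincubation; score built on the fluorescence ratio of max minus min over baseline; more negative score means more quench and so TMEM16A activation or potentiation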
TMEM16A inh: TMEM16A chloride channel inhibitors, primary screen, cell-based, HTS. normalized B-score (activity score, 25-100; higher = stronger inhibition) at 10 µM. HEK293 TMEM16A/YFP iodide influx fluorescence, ionomycin. actives 1.2% (n = 310,000). Anoctamin-1 (Mus musculus), Q8BHY3. AID 588511, 2011;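 active = ratio plate-corrected score three or more library SD toward inhibition, starting fluorescence score within five deviations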;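 note: score derived from kinetic fluorescence span divided by baseline fluorescence per well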
CHT PAM: CHT positive allosteric modulators, primary screen, cell-based, membrane potential dye, choline EC20. CHT-expressing cells; stronger effect = higher value; LV-AA mutant CHT in HEK293 cells. actives 0.49% (n = 310,000). AID 488977, 2010. High affinity choline transporter 1 (Homo sapiens), Q9GZV3. B-score at 10 µM;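 active = initial fluorescence not abnormally high and integrated response B-score, plate-corrected, over 3 SD above library mean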
Target sequence (Q9GZV3 whole entry, looked up): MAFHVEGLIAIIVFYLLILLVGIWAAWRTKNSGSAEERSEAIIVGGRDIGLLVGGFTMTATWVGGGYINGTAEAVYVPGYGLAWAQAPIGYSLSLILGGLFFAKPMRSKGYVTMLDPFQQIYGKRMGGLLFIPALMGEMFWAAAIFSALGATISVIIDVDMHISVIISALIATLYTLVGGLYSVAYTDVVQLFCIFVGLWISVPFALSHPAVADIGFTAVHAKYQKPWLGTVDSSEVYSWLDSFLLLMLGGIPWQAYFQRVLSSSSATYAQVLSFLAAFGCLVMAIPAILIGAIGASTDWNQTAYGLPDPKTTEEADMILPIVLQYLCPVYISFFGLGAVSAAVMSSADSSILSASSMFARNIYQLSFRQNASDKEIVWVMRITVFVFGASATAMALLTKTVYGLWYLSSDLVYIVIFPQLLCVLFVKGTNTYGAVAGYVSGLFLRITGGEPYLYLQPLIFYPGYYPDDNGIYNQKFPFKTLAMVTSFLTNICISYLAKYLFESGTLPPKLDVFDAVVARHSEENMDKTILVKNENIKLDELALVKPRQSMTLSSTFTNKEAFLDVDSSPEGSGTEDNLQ
CHT block: inhibitors of human choline transporter CHT; actives 0.86% (n = 310,000); B-score at 10 µM; AID 488975, 2010; CHT-expressing cells, membrane potential dye, choline response; stronger effect = lower value; High affinity choline transporter 1 (Homo sapiens), Q9GZV3;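 active = B-score over 3 SD under the library average, and starting fluorescence ratio not unusually high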;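 note: choline stimulus applied at its EC90 after an EC20 pre-addition; B-score computed on integrated fluorescence ratio after choline addition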
CHT block conf: CHT inhibitors, confirmation, cell-based, membrane potential dye, duplicate; shares compounds with CHT block; CHT-expressing cells, choline membrane potential dye; LV-to-AA substituted CHT, HEK293 cells; CHT activity remaining % of control (stronger effect = lower value), % at 10 µM; actives 70% (n = 2,400); AID 493221, 2011;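 active = choline transporter activity left, mean of duplicates at 10 µM, below buffer-only control mean minus 3 SD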;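 note: depolarization triggered by choline at its EC90 following an EC20 pre-addition; 0% = hemicholinium-3 full block and 100% = buffer-only control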
HEK293 CHT ctr: membrane potential effects in parental HEK293, counter-screen for CHT inhibitor project, cell-based, membrane potential dye; choline response; active = decrease or increase beyond buffer ±3SD; shares compounds with CHT block; membrane potential ratio readout (active if shifted either direction beyond buffer ±3SD; no single direction) at 10 µM; AID 493222, 2011; actives 4% (n = 2,400);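 note: parental cells lack the transporter so any hit is non-specific; ratio is peak minus trough fluorescence over baseline after EC90 choline challenge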
The depositor's hits bear a star. Only some compounds are listed: those with a hit (about 2.4% of all), similar ones and a draw of the others.

Results for Cc1ccccc1-n1nnnc1Sc1nnnn1-c1ccccc1 ?
TMEM16A act: inactive; TMEM16A inh: inactive; CHT PAM: inactive; CHT block: -4.99*; CHT block conf: 63.8%*; HEK293 CHT ctr: inactive

Results for O=C(NCc1cccnc1)c1ccccc1NS(=O)(=O)c1ccc(F)cc1 ?
TMEM16A act: inactive; TMEM16A inh: inactive; CHT PAM: inactive; CHT block: inactive

Results for COc1ccc(C(=O)NC2CCc3ccccc32)cc1OC1CCN(C(C)C)CC1 (stereo not given) ?
TMEM16A act: inactive; TMEM16A inh: inactive; CHT PAM: inactive; CHT block: -8.95*; CHT block conf: 16.3%*; HEK293 CHT ctr: inactive

How did Cc1ccccc1NC(=O)N1CCc2ccccc2C1 do in these assays?
TMEM16A act: inactive; TMEM16A inh: inactive; CHT PAM: inactive; CHT block: -5.57*; CHT block conf: inactive; HEK293 CHT ctr: inactive

What do the screens show for `O=C1c2cccnc2C(=O)N1Cc1ccc(S(=O)(=O)N2CCOc3ccc(Cl)cc32)cc1`?
TMEM16A act: inactive; TMEM16A inh: inactive; CHT PAM: inactive; CHT block: -5.05*; CHT block conf: inactive; HEK293 CHT ctr: inactive

Results for N#Cc1c(N)nc(SCc2ccccn2)c(C#N)c1-c1cccs1 ?
TMEM16A act: inactive; TMEM16A inh: inactive; CHT PAM: inactive; CHT block: -7.3*; CHT block conf: 49.3%*; HEK293 CHT ctr: inactive

How did CCCCCn1c(=O)[nH]c2cc(C(=O)NCCN3CCC(C)CC3)ccc2c1=O do in these assays?
TMEM16A act: inactive; TMEM16A inh: inactive; CHT PAM: inactive; CHT block: -6.13*; CHT block conf: inactive; HEK293 CHT ctr: inactive

How did O=[N+]([O-])c1ccc(SCCc2ccccn2)cc1 do in these assays?
TMEM16A act: inactive; TMEM16A inh: inactive; CHT PAM: inactive; CHT block: -6.52*; CHT block conf: 53.0%*; HEK293 CHT ctr: inactive

Results for O=C(CCC(=O)NNC(=O)COc1ccc(Br)cc1Br)NCc1ccccc1 ?
TMEM16A act: inactive; TMEM16A inh: inactive; CHT PAM: inactive; CHT block: inactive

Results for Cc1ccccc1NC(=O)C1CC(=O)n2ncnc2N1 (stereo not given) ?
TMEM16A act: inactive; TMEM16A inh: inactive; CHT PAM: inactive; CHT block: inactive

What do the screens show for `COc1ccccc1CC(=O)N1CCN(c2cccc(C(F)(F)F)c2)CC1`?
TMEM16A act: inactive; TMEM16A inh: inactive; CHT PAM: inactive; CHT block: -6.27*; CHT block conf: inactive; HEK293 CHT ctr: inactive

How did CCOC(=O)Cc1csc(NC(=O)COc2ccccc2)n1 do in these assays?
TMEM16A act: inactive; TMEM16A inh: inactive; CHT PAM: inactive; CHT block: inactive

Results for COc1ccc(NC(=O)COC(=O)c2c3c(nc4ccccc24)CCCC3)cc1 ?
TMEM16A act: inactive; TMEM16A inh: inactive; CHT PAM: inactive; CHT block: inactive

How did COc1ccc(CNCCC(c2ccc(OC(C)C)cc2)c2ccccc2OC)cc1 (stereo not given) do in these assays?
TMEM16A act: inactive; TMEM16A inh: inactive; CHT PAM: inactive; CHT block: inactive

What do the screens show for `CCCCOc1cccc(C(=O)NNC(=S)NC2CCCCC2)c1`?
TMEM16A act: inactive; TMEM16A inh: inactive; CHT PAM: inactive; CHT block: -8.78*; CHT block conf: 68.8%*; HEK293 CHT ctr: inactive

What do the screens show for `CC1CCCCC1NC(=O)c1cccc(N2C(=O)C3C4C=CC(C4)C3C2=O)c1` (stereo not given)?
TMEM16A act: inactive; TMEM16A inh: inactive; CHT PAM: inactive; CHT block: -8.4*; CHT block conf: 28.3%*; HEK293 CHT ctr: inactive

What do the screens show for `O=C(NC1CCCCC1)N1CCN(c2ccc(Cl)cc2)CC1`?
TMEM16A act: inactive; TMEM16A inh: inactive; CHT PAM: inactive; CHT block: -5.79*; CHT block conf: inactive; HEK293 CHT ctr: inactive

Results for Cc1cccc(-c2ncc(CN3CCN(CCC(C)C)C(CCO)C3)cn2)c1 (stereo not given) ?
TMEM16A act: inactive; TMEM16A inh: inactive; CHT PAM: inactive; CHT block: -5.78*; CHT block conf: inactive; HEK293 CHT ctr: inactive

Results for O=C(O)CC/C(=N\Nc1ccccc1[N+](=O)[O-])c1cccs1 ?
TMEM16A act: inactive; TMEM16A inh: inactive; CHT PAM: inactive; CHT block: -5.67*; CHT block conf: 48.1%*; HEK293 CHT ctr: 2.86*

Results for NC1=NC2(CCCCC2)N(c2ccc(F)cc2)C(N)=N1 ?
TMEM16A act: inactive; TMEM16A inh: inactive; CHT PAM: inactive; CHT block: inactive

Results for Oc1ccccc1C(=S)N1CCCC1 ?
TMEM16A act: inactive; TMEM16A inh: inactive; CHT PAM: inactive; CHT block: inactive

Results for CC1=C(C(=O)OCCOc2ccccc2)C(c2ccsc2)NC(=O)N1C (stereo not given) ?
TMEM16A act: inactive; TMEM16A inh: inactive; CHT PAM: inactive; CHT block: -6.48*; CHT block conf: 50.2%*; HEK293 CHT ctr: inactive

Results for CCCc1cc(O)c2c(C)cc(=O)oc2c1 ?
TMEM16A act: inactive; TMEM16A inh: inactive; CHT PAM: inactive; CHT block: -7.56*; CHT block conf: 48.0%*; HEK293 CHT ctr: inactive

Results for COc1ccc(/C=C/C(=O)OCC(=O)N(C)CC(=O)Nc2ccc(C)cc2)c(OC)c1 ?
TMEM16A act: inactive

Results for CCCc1cc(=O)n2[nH]c(C)c(-c3ccccc3)c2n1 ?
TMEM16A act: inactive; TMEM16A inh: inactive; CHT PAM: inactive; CHT block: -5.78*; CHT block conf: inactive; HEK293 CHT ctr: inactive

What do the screens show for `Cc1cc(N2CCN(c3nc(-c4ccccc4)cs3)CC2)c2ccccc2n1`?
TMEM16A act: inactive; TMEM16A inh: inactive; CHT PAM: inactive; CHT block: inactive

What do the screens show for `COc1ccc(-n2ncc3c(=O)n(CC(=O)Nc4ccc(S(=O)(=O)N5CCOCC5)cc4)cnc32)cc1`?
TMEM16A act: inactive; TMEM16A inh: inactive; CHT PAM: inactive; CHT block: inactive

What do the screens show for `CCOc1nc2cnccc2n(CC(=O)Nc2ccccc2F)c1=O`?
TMEM16A act: inactive; TMEM16A inh: inactive; CHT PAM: inactive; CHT block: inactive
